# Data from PMC7862700, “An all-to-all approach to the identification of sequence-specific readers for epigenetic DNA modifications on cytosine”.
# Legend:
# Assay in all cases: DAPPL (digital affinity profiling via proximity ligation, sequencing); 10 mM Tris-HCl pH 7.5, 50 mM NaCl, 1 mM DTT, 4% glycerol, room temperature, 30 min; GST-TFs on glutathione beads, 16-mer random dsDNA library, 0.1% formaldehyde crosslink after washing; high values mean tight binding
# FLI1 = target: T1, FLI1 (Homo sapiens, UniProt Q01543 1-452); settings: protein: recombinant; tags: N-terminal GST; dsDNA, one strand shown
# T1 sequence: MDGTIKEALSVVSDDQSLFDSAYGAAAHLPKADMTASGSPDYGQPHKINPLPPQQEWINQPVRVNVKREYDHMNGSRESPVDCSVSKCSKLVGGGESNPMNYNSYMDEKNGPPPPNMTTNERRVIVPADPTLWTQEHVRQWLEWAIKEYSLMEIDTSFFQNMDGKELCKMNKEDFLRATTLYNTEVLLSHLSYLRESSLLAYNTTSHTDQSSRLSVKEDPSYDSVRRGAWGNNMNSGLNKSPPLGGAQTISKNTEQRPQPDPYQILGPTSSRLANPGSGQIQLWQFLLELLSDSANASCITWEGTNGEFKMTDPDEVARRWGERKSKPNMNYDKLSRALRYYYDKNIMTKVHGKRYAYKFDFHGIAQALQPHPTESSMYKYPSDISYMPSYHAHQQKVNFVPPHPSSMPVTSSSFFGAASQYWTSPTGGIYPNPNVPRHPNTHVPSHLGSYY
# In short: (§1)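 Beads coated with glutathione captured GST-fused human transcription factors that had been expressed in yeast, and the factors were then given DNA barcodes and pooled with a tag-only sample. The pools were incubated with 200 nmole of a random double-stranded 16-mer DNA library in Tris/NaCl/DTT/glycerol buffer for 30 min at room temperature, washed, crosslinked with 0.1% formaldehyde and proximity-ligated with BsaI/T4 ligase at 37 °C for 1 h. PCR amplification and Illumina NextSeq500 sequencing came last. Binding signal is each hexamer's read frequency for a factor divided by its frequency for the tag-only sample.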
# ELK1 = target: T2, ELK1 (Homo sapiens, UniProt P19419 1-428); settings: protein: recombinant; tags: N-terminal GST; dsDNA, one strand shown
# T2 sequence: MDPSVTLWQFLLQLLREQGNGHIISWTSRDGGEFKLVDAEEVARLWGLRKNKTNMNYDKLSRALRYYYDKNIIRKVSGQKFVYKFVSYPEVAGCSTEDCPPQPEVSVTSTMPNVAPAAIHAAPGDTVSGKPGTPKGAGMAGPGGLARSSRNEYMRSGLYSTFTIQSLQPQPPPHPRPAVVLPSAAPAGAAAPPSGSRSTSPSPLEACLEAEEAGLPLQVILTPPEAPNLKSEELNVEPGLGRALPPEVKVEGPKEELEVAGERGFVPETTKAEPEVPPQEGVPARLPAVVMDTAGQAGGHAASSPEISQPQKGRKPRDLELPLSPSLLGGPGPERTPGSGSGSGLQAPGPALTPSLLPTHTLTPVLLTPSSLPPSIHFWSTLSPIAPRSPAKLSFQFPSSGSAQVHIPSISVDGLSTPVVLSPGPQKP
# In short: as §1
# GABPA = target: T3, GABPA (Homo sapiens, UniProt Q06546 1-454); settings: protein: recombinant; tags: N-terminal GST; dsDNA, one strand shown
# T3 sequence: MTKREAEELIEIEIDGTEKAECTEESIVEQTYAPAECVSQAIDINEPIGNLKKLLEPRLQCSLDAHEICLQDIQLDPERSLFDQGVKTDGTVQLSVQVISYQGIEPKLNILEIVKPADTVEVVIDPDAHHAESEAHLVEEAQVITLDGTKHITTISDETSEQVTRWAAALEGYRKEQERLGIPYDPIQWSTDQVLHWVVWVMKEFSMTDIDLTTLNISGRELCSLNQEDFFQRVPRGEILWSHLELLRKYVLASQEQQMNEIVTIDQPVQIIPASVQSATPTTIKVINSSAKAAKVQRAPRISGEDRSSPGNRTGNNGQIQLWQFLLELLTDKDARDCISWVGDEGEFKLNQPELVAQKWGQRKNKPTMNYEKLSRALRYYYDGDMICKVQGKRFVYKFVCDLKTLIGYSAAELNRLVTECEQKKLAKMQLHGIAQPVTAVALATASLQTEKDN
# In short: as §1
# ERG = target: T4, ERG (Homo sapiens, UniProt P11308 1-479); settings: protein: recombinant; tags: N-terminal GST; dsDNA, one strand shown
# T4 sequence: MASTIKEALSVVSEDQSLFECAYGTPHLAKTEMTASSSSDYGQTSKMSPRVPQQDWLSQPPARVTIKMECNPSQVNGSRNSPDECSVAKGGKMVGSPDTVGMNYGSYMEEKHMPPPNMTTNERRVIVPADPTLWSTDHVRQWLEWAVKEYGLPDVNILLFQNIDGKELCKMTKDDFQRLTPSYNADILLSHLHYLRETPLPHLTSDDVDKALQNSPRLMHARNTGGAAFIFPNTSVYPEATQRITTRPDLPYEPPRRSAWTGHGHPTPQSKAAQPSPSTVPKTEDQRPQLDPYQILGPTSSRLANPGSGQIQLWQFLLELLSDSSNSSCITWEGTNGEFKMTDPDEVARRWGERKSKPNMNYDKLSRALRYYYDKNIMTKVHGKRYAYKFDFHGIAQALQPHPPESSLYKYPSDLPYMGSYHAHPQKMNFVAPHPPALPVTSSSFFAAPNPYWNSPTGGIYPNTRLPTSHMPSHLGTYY
# In short: as §1
# ELF1 = ELF1 (Homo sapiens, UniProt P32519 1-619); settings: protein: recombinant; tags: N-terminal GST; dsDNA, one strand shown
# Sequence of ELF1 (P32519 whole entry): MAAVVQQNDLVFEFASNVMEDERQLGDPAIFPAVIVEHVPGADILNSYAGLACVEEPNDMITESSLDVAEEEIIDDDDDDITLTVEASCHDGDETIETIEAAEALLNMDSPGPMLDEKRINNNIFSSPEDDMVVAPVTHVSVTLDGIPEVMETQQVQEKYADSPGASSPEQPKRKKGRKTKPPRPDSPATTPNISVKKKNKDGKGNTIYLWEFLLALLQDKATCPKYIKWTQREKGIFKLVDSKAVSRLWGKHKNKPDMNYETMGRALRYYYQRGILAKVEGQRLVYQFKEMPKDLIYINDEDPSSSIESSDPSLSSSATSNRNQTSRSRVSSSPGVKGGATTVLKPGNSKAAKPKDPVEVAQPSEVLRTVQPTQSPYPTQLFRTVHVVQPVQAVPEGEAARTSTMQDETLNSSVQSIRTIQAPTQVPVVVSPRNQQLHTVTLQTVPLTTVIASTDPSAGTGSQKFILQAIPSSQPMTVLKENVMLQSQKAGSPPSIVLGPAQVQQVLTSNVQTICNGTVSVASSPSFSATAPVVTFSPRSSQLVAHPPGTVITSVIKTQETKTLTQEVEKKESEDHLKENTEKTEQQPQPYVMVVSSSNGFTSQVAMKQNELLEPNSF
# In short: as §1
# EHF = target: T5, EHF (Homo sapiens, UniProt Q9NZC4 1-300); settings: protein: recombinant; tags: N-terminal GST; dsDNA, one strand shown
# T5 sequence: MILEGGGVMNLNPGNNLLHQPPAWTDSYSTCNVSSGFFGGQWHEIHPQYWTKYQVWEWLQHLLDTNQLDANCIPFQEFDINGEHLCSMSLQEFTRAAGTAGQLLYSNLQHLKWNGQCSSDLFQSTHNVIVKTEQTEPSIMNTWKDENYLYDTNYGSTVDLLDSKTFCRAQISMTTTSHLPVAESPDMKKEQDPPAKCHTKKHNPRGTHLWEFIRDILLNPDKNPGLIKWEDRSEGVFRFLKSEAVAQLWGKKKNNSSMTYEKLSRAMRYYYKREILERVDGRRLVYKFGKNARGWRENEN
# In short: as §1
# SPI1 = SPI1 (Homo sapiens, UniProt P17947 1-270); settings: protein: recombinant; tags: N-terminal GST; dsDNA, one strand shown
# In short: as §1
# SPIB = SPIB (Homo sapiens, UniProt Q01892 1-262); settings: protein: recombinant; tags: N-terminal GST; dsDNA, one strand shown
# Sequence of SPIB (Q01892 whole entry): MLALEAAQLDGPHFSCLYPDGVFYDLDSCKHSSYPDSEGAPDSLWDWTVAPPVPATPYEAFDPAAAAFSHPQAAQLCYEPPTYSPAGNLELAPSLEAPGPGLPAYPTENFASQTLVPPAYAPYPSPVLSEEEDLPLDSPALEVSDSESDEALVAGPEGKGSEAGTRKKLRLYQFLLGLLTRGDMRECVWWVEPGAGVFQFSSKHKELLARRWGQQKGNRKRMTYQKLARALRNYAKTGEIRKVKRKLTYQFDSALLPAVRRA
# In short: as §1
# ELK3 = target: T6, ELK3 (Homo sapiens, UniProt P41970 1-407); settings: protein: recombinant; tags: N-terminal GST; dsDNA, one strand shown
# T6 sequence: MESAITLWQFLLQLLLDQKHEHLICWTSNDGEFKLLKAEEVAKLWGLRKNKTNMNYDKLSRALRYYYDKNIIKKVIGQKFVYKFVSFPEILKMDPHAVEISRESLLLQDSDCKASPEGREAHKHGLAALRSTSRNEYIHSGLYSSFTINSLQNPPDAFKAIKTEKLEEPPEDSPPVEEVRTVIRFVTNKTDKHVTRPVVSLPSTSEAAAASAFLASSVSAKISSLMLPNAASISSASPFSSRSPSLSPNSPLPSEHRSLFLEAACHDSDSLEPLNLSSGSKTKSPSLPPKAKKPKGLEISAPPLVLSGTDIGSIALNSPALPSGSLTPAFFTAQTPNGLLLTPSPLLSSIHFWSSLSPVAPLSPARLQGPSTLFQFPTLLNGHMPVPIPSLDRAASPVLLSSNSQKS
# In short: as §1
# FEV = target: T7, FEV (Homo sapiens, UniProt Q99581 1-238); settings: protein: recombinant; tags: N-terminal GST; dsDNA, one strand shown
# T7 sequence: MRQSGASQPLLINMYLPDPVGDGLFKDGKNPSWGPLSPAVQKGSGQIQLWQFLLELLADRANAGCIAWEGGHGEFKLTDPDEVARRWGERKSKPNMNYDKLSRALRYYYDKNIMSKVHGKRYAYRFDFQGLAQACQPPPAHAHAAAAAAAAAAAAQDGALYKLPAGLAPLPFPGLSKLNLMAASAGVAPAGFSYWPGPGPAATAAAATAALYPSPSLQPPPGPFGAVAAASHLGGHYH
# In short: as §1
# ETV5 = ETV5 (Homo sapiens, UniProt P41161 1-510); settings: protein: recombinant; tags: N-terminal GST; dsDNA, one strand shown
# Sequence of ETV5 (P41161 whole entry): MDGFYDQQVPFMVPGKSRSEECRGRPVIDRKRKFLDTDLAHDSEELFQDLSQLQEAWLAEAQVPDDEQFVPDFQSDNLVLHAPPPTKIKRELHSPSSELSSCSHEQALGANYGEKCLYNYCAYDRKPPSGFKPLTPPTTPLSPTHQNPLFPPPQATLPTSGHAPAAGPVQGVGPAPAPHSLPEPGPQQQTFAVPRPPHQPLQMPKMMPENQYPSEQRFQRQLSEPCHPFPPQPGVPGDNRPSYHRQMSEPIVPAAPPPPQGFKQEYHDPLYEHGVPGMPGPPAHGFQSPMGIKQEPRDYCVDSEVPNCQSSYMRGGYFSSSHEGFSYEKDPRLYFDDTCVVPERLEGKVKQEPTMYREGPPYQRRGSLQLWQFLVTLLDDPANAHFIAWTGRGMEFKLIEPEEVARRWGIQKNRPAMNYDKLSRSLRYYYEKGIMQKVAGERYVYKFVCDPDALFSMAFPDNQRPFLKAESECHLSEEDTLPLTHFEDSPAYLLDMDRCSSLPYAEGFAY
# In short: as §1
# HSF1 = HSF1 (Homo sapiens, UniProt Q00613 1-529); settings: protein: recombinant; tags: N-terminal GST; chain copies: 3; dsDNA, one strand shown
# Sequence of HSF1 (Q00613 whole entry): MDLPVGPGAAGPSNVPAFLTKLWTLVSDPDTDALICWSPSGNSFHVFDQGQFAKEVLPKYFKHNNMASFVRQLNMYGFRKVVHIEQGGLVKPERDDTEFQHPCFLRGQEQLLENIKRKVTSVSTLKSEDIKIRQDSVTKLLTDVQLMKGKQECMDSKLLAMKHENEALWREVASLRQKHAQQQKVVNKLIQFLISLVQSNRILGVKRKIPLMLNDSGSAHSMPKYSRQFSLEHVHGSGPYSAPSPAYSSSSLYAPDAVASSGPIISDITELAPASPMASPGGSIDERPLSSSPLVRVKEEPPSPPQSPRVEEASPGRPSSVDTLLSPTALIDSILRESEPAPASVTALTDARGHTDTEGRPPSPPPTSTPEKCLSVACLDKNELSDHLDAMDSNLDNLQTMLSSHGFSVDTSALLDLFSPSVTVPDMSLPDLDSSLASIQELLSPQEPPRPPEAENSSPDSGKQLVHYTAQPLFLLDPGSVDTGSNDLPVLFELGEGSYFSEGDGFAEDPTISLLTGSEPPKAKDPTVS
# In short: as §1
# SPIC = target: T8, SPIC (Homo sapiens, UniProt Q8N5J4 1-248); settings: protein: recombinant; tags: N-terminal GST; dsDNA, one strand shown
# T8 sequence: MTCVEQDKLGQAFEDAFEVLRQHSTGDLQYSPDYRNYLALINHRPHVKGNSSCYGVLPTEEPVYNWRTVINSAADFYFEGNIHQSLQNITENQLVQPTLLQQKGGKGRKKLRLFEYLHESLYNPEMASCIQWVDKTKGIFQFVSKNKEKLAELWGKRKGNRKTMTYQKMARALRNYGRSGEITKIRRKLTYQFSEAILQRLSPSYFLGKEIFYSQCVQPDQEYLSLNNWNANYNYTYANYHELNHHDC
# In short: as §1
# ELF4 = ELF4 (Homo sapiens, UniProt Q99607 1-663); settings: protein: recombinant; tags: N-terminal GST; dsDNA, one strand shown
# Sequence of ELF4 (Q99607 whole entry): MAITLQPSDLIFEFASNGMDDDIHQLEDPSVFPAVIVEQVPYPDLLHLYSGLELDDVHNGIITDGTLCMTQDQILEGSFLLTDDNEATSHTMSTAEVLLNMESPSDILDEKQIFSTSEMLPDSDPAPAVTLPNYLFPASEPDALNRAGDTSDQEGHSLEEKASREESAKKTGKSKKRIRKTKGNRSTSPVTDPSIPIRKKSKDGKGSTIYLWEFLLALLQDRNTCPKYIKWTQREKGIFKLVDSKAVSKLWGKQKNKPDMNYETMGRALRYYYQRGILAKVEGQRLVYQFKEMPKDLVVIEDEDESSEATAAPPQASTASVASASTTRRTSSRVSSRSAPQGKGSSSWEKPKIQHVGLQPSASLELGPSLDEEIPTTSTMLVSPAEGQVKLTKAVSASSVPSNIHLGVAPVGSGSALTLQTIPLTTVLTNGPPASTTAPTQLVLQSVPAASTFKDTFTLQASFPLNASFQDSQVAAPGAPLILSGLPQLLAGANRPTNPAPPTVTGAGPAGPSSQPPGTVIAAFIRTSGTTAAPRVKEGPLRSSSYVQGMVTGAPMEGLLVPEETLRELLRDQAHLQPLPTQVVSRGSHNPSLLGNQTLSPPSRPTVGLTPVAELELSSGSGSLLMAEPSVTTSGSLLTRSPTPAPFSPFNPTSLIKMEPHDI
# In short: as §1
# ELK4 = target: T9, ELK4 (Homo sapiens, UniProt P28324-2 1-405); settings: protein: recombinant; tags: N-terminal GST; dsDNA, one strand shown
# T9 sequence: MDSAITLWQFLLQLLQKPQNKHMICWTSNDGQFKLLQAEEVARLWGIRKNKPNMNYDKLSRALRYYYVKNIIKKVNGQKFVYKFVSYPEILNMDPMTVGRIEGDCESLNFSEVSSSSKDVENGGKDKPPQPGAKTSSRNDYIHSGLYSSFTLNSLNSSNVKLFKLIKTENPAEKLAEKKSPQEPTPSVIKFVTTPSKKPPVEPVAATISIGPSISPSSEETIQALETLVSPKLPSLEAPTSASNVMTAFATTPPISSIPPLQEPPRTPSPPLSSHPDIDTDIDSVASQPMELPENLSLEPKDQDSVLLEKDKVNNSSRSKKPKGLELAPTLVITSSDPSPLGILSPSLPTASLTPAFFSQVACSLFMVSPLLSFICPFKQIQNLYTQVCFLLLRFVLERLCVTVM
# In short: as §1
# ETV2 = target: T10, ETV2 (Homo sapiens, UniProt O00321 1-342); settings: protein: recombinant; tags: N-terminal GST; dsDNA, one strand shown
# T10 sequence: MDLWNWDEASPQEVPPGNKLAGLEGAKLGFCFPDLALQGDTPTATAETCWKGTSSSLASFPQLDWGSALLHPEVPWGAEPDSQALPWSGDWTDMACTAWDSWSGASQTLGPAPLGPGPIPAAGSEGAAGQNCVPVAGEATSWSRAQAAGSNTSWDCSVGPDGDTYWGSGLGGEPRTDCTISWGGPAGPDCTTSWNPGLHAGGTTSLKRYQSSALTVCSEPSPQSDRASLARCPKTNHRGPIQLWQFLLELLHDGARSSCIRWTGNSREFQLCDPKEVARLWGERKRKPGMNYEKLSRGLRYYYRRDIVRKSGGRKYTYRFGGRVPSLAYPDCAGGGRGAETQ
# In short: as §1
# ELF3 = target: T11, ELF3 (Homo sapiens, UniProt P78545 1-371); settings: protein: recombinant; tags: N-terminal GST; dsDNA, one strand shown
# T11 sequence: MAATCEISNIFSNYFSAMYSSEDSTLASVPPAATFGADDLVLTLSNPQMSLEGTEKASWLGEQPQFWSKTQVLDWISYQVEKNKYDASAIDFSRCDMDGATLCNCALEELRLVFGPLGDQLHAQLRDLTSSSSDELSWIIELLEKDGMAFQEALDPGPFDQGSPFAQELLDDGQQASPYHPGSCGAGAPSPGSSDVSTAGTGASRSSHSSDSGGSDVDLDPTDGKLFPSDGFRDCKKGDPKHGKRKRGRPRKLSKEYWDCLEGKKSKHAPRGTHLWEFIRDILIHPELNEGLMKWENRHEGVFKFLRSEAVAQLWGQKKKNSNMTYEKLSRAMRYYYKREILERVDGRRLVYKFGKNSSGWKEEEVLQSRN
# In short: as §1
# CRX = CRX (Homo sapiens, UniProt O43186 1-299); settings: protein: recombinant; tags: N-terminal GST; dsDNA, one strand shown
# Sequence of CRX (O43186 whole entry): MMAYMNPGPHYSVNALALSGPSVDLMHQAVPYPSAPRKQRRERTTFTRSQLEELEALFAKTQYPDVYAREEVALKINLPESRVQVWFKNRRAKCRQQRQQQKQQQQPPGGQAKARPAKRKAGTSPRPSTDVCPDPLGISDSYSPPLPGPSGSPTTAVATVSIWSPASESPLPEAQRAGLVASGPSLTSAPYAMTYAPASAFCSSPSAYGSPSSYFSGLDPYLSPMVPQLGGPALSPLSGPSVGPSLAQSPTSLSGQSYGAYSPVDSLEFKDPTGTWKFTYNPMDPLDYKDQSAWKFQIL
# In short: as §1
# ETV1 = ETV1 (Homo sapiens, UniProt P50549 1-477); settings: protein: recombinant; tags: N-terminal GST; dsDNA, one strand shown
# Sequence of ETV1 (P50549 whole entry): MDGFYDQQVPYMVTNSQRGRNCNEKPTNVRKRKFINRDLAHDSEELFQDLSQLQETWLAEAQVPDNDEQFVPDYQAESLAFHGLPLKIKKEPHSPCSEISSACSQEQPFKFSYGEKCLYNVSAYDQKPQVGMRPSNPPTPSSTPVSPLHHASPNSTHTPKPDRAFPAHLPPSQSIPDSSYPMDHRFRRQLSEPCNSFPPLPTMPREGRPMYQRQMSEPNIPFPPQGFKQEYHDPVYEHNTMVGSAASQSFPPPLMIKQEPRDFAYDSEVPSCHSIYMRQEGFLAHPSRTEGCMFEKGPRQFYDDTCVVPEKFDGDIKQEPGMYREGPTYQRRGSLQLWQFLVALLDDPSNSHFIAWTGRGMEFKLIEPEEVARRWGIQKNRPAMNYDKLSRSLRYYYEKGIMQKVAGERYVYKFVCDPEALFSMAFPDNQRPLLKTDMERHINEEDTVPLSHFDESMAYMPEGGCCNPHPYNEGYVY
# In short: as §1
sequence,measurement,setting,value
TATGAC,binding signal,FLI1,"1.31 fold enrichment (6-mer frequency, TF over GST control)"
same,binding signal,ELK1,"1.34 fold enrichment (6-mer frequency, TF over GST control)"
same,binding signal,GABPA,"1.37 fold enrichment (6-mer frequency, TF over GST control)"
same,binding signal,ERG,"1.31 fold enrichment (6-mer frequency, TF over GST control)"
same,binding signal,ELF1,"1.34 fold enrichment (6-mer frequency, TF over GST control)"
same,binding signal,EHF,"1.23 fold enrichment (6-mer frequency, TF over GST control)"
same,binding signal,SPI1,"1.27 fold enrichment (6-mer frequency, TF over GST control)"
same,binding signal,SPIB,"1.4 fold enrichment (6-mer frequency, TF over GST control)"
same,binding signal,ELK3,"1.32 fold enrichment (6-mer frequency, TF over GST control)"
same,binding signal,FEV,"1.25 fold enrichment (6-mer frequency, TF over GST control)"
same,binding signal,ETV5,"1.33 fold enrichment (6-mer frequency, TF over GST control)"
same,binding signal,HSF1,"1.18 fold enrichment (6-mer frequency, TF over GST control)"
same,binding signal,SPIC,"1.28 fold enrichment (6-mer frequency, TF over GST control)"
same,binding signal,ELF4,"1.32 fold enrichment (6-mer frequency, TF over GST control)"
same,binding signal,ELK4,"1.45 fold enrichment (6-mer frequency, TF over GST control)"
same,binding signal,ETV2,"1.23 fold enrichment (6-mer frequency, TF over GST control)"
same,binding signal,ELF3,"1.45 fold enrichment (6-mer frequency, TF over GST control)"
same,binding signal,CRX,"1.23 fold enrichment (6-mer frequency, TF over GST control)"
same,binding signal,ETV1,"1.26 fold enrichment (6-mer frequency, TF over GST control)"
